This is part of a sample that, as a whole, favours compounds with a hit. Of some 83,000 tested, about 20% had one in any assay.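 The test compound was applied at a single concentration to cells in 96-well plates for 48 hours, and percent growth was recorded.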 Activity calls are given as the source filed them. How the source made its calls: active means growth percent below 10; inactive means the rest.
tested on: OVCAR-5 ovarian; assay: NCI-60 one-dose screen, 48 h (100 = growth as untreated, 0 = no growth, -100 = all killed); conditions: 10 µM unless noted

| Compound | growth |
| --- | --- |
| O=C(NNc1nc2cc(C(F)(F)F)ccc2n2cccc12)c1cnccn1 | -59.2% (active) |
| Cc1cccc(NC(=O)[C@]23CCC(C)(C)CC2C2=CCC4[C@@]5(C)C[C@@H](O)[C@H](O)[C@@](C)(CO)C5CC[C@@]4(C)[C@]2(C)CC3)c1 (stereo partly specified) | -28.9% (active) |
| CCCCSc1nc(NCCc2c[nH]c3ccccc23)c(C#N)c(-c2ccc(F)cc2)n1 | 97.3% (inactive) |
| COc1ccc(-c2ccnc(SCc3cc4cc(Cl)ccc4[nH]c3=O)n2)cc1 | 135% (inactive) |
| O=c1[nH]c2ccccc2cc1CSc1nccc(-c2ccc3ccccc3c2)n1 | 93.7% (inactive) |
| CCCCCCCCc1ccc(S(=O)(=O)Nc2ccc(CC)cc2C(=O)O)cc1 | 117% (inactive) |
| COc1cc(OC)c2c3nc4cc(C)c(C)cc4nc3n(CCN(C)C)c2c1 | 73.1% (inactive) |
| N#Cc1c(-c2cccc(O)c2O)cc(-c2ccc3ccccc3c2)[nH]c1=O | 79.5% (inactive) |
| O=c1[nH]n(C(=S)N/N=C/c2ccccc2Cl)c(=O)c2ccccc12 | 9.48% (active) |
| COc1ccc(C(=O)/C=C/c2cccc(Cl)c2Cl)cc1S(N)(=O)=O | -7.8% (active) |
| COc1ccc(C(=O)/C=C/c2cccnc2)cc1S(N)(=O)=O | 77.2% (inactive) |
| Cc1cc2nc3c4ccccc4n(CC4=NCCN4)c3nc2cc1C | -76.9% (active) |
| CCCCCCCCc1ccc(C(=O)Nc2cccc(P(=O)(O)O)c2)cc1 | 116% (inactive) |
| Cc1cc2nc3c([nH]c2cc1C)c1ccc(=O)cc1n3CCN(C)C | 39.8% (inactive) |
| O=C(c1ccc(Cl)cc1)c1ccc(OCCCN2CCN(c3ccncc3)CC2)cc1 | 69% (inactive) |
| CCCCSc1nc(NCCc2c[nH]c3ccccc23)c(C#N)c(-c2ccccc2)n1 | 82.7% (inactive) |
| O=C1N/C(=N\c2nccs2)S/C1=C\C=C/c1ccccc1 | 61.8% (inactive) |
| CC(=O)OC[C@@]1(C)C2CC[C@]3(C)C(CC=C4C5CC(C)(C)CC[C@]5(C(=O)Nc5cccc(C)c5)CC[C@]43C)[C@@]2(C)C[C@@H](OC(C)=O)[C@@H]1OC(C)=O (stereo partly specified) | 81.2% (inactive) |
| COc1ccc(C(SCCNCc2cc(N(C)C)ccn2)(c2ccccc2)c2ccccc2)cc1 | -13.8% (active) |

| Compound | growth |
| --- | --- |
| O=c1onc(-c2cc3ccccc3nc2Cl)n1-c1cccc2ccccc12 | 94.8% (inactive) |
| COc1ccc(C2=NN(c3ccccc3)C(c3ccc(OCc4ccccc4)c(OC)c3)C2)cc1OC (stereo unspecified) | 102% (inactive) |
| Nc1n[nH]c2cccc(C#Cc3cccc(NC(=O)c4cccc(Cl)c4)c3)c12 | 53.2% (inactive) |
| O=C(Cn1c2c(sc1=O)[C@H]1[C@@H](O)[C@@H](O)[C@H](O)[C@@H]1CS2)N1CCOCC1 | 103% (inactive) |
| CC(=O)Nc1cccc(Nc2nc(N[C@H]3CCCc4ccccc43)c3ccccc3n2)c1 | 103% (inactive) |
| N/C(=N\c1nc2ccccc2s1)NC(=O)NCCCCCCO | 74.5% (inactive) |
| COc1ccc2c(c1)C(=N/N=C(\C)c1ccc(OC)c(S(N)(=O)=O)c1)C(=O)N2 | 99.8% (inactive) |
| CCCSc1nc(NCCc2c[nH]c3ccccc23)c(C#N)c(-c2ccc(F)cc2)n1 | 82.6% (inactive) |
| O=c1[nH]c2ccccc2cc1CSc1cccc(Nc2nccc(-c3ccc4ccccc4c3)n2)c1 | 114% (inactive) |
| CCN(CC)c1ccnc(CNCCSC(c2ccccc2)(c2ccccc2)c2ccc(C)cc2)c1 | -70.6% (active) |
| CN(C)CCn1c2ccccc2c2nc3cc(C(F)(F)F)ccc3nc21 | 38.8% (inactive) |
| CC1(C)CC[C@]2(C(=O)Nc3ccc(Br)cc3)CC[C@]3(C)C(=CCC4[C@@]5(C)C[C@@H](O)[C@H](O)[C@@](C)(CO)C5CC[C@]43C)C2C1 (stereo partly specified) | -21.8% (active) |
| CCC(C)(C)c1ccc(OCCCCCCN2CCN(c3ccncc3)CC2)cc1 | 65.7% (inactive) |
| COc1ccc(C(=O)/C=C/c2ccc(Cl)c(Cl)c2)cc1S(N)(=O)=O | 10.7% (inactive) |
| Cc1cc(N=C2NC(=O)CS2)n[nH]1 | 99.6% (inactive) |
| Cc1ccc(C(=O)CSc2nc3ccc(F)cc3c(=O)n2-c2ccc(Cl)cc2)cc1 | 76.2% (inactive) |
| COc1ccc(C(=O)/C=C/c2cccc(Br)c2)cc1S(N)(=O)=O | -92% (active) |
| Cc1sc(C(NC(=O)OCCn2c([N+](=O)[O-])cnc2C)C(F)(F)Cl)nc1-c1ccc(OC(F)(F)F)cc1 (stereo unspecified) | -96% (active) |
| COc1ccc(NC(=O)Cn2c3c(sc2=O)[C@H]2[C@@H](O)[C@@H](O)[C@H](O)[C@@H]2CS3)cc1 | 105% (inactive) |

tested on: OVCAR-4 ovarian; assay: as above; conditions: 10 µM unless noted

| Compound | growth |
| --- | --- |
| O=C(NNc1nc2cc(C(F)(F)F)ccc2n2cccc12)c1cnccn1 | -43.9% (active) |
| Cc1cccc(NC(=O)[C@]23CCC(C)(C)CC2C2=CCC4[C@@]5(C)C[C@@H](O)[C@H](O)[C@@](C)(CO)C5CC[C@@]4(C)[C@]2(C)CC3)c1 (stereo partly specified) | 23.5% (inactive) |
| CCCCSc1nc(NCCc2c[nH]c3ccccc23)c(C#N)c(-c2ccc(F)cc2)n1 | 76.1% (inactive) |
| COc1ccc(-c2ccnc(SCc3cc4cc(Cl)ccc4[nH]c3=O)n2)cc1 | 10.1% (inactive) |
| O=c1[nH]c2ccccc2cc1CSc1nccc(-c2ccc3ccccc3c2)n1 | 80.3% (inactive) |
| CCCCCCCCc1ccc(S(=O)(=O)Nc2ccc(CC)cc2C(=O)O)cc1 | 96% (inactive) |
| COc1cc(OC)c2c3nc4cc(C)c(C)cc4nc3n(CCN(C)C)c2c1 | 63.3% (inactive) |
| N#Cc1c(-c2cccc(O)c2O)cc(-c2ccc3ccccc3c2)[nH]c1=O | 69.5% (inactive) |
| O=c1[nH]n(C(=S)N/N=C/c2ccccc2Cl)c(=O)c2ccccc12 | 33% (inactive) |
| COc1ccc(C(=O)/C=C/c2cccc(Cl)c2Cl)cc1S(N)(=O)=O | 35.9% (inactive) |
| COc1ccc(C(=O)/C=C/c2cccnc2)cc1S(N)(=O)=O | 91.7% (inactive) |
| Cc1cc2nc3c4ccccc4n(CC4=NCCN4)c3nc2cc1C | -0.803% (active) |
| CCCCCCCCc1ccc(C(=O)Nc2cccc(P(=O)(O)O)c2)cc1 | 111% (inactive) |
| Cc1cc2nc3c([nH]c2cc1C)c1ccc(=O)cc1n3CCN(C)C | 46.9% (inactive) |
| O=C(c1ccc(Cl)cc1)c1ccc(OCCCN2CCN(c3ccncc3)CC2)cc1 | 47.3% (inactive) |
| CCCCSc1nc(NCCc2c[nH]c3ccccc23)c(C#N)c(-c2ccccc2)n1 | 62.2% (inactive) |
| O=C1N/C(=N\c2nccs2)S/C1=C\C=C/c1ccccc1 | 44.5% (inactive) |
| CC(=O)OC[C@@]1(C)C2CC[C@]3(C)C(CC=C4C5CC(C)(C)CC[C@]5(C(=O)Nc5cccc(C)c5)CC[C@]43C)[C@@]2(C)C[C@@H](OC(C)=O)[C@@H]1OC(C)=O (stereo partly specified) | 38.6% (inactive) |
| COc1ccc(C(SCCNCc2cc(N(C)C)ccn2)(c2ccccc2)c2ccccc2)cc1 | 22.3% (inactive) |

| Compound | growth |
| --- | --- |
| O=c1onc(-c2cc3ccccc3nc2Cl)n1-c1cccc2ccccc12 | 38.6% (inactive) |
| COc1ccc(C2=NN(c3ccccc3)C(c3ccc(OCc4ccccc4)c(OC)c3)C2)cc1OC (stereo unspecified) | 113% (inactive) |
| Nc1n[nH]c2cccc(C#Cc3cccc(NC(=O)c4cccc(Cl)c4)c3)c12 | 39.9% (inactive) |
| O=C(Cn1c2c(sc1=O)[C@H]1[C@@H](O)[C@@H](O)[C@H](O)[C@@H]1CS2)N1CCOCC1 | 102% (inactive) |
| CC(=O)Nc1cccc(Nc2nc(N[C@H]3CCCc4ccccc43)c3ccccc3n2)c1 | 104% (inactive) |
| N/C(=N\c1nc2ccccc2s1)NC(=O)NCCCCCCO | 17.8% (inactive) |
| COc1ccc2c(c1)C(=N/N=C(\C)c1ccc(OC)c(S(N)(=O)=O)c1)C(=O)N2 | 96.6% (inactive) |
| CCCSc1nc(NCCc2c[nH]c3ccccc23)c(C#N)c(-c2ccc(F)cc2)n1 | 70.7% (inactive) |
| O=c1[nH]c2ccccc2cc1CSc1cccc(Nc2nccc(-c3ccc4ccccc4c3)n2)c1 | 69.4% (inactive) |
| CCN(CC)c1ccnc(CNCCSC(c2ccccc2)(c2ccccc2)c2ccc(C)cc2)c1 | -21% (active) |
| CN(C)CCn1c2ccccc2c2nc3cc(C(F)(F)F)ccc3nc21 | 54.3% (inactive) |
| CC1(C)CC[C@]2(C(=O)Nc3ccc(Br)cc3)CC[C@]3(C)C(=CCC4[C@@]5(C)C[C@@H](O)[C@H](O)[C@@](C)(CO)C5CC[C@]43C)C2C1 (stereo partly specified) | 5.44% (active) |
| CCC(C)(C)c1ccc(OCCCCCCN2CCN(c3ccncc3)CC2)cc1 | 47.7% (inactive) |
| COc1ccc(C(=O)/C=C/c2ccc(Cl)c(Cl)c2)cc1S(N)(=O)=O | 34.6% (inactive) |
| Cc1cc(N=C2NC(=O)CS2)n[nH]1 | 123% (inactive) |
| Cc1ccc(C(=O)CSc2nc3ccc(F)cc3c(=O)n2-c2ccc(Cl)cc2)cc1 | 31% (inactive) |
| COc1ccc(C(=O)/C=C/c2cccc(Br)c2)cc1S(N)(=O)=O | 7.28% (active) |
| Cc1sc(C(NC(=O)OCCn2c([N+](=O)[O-])cnc2C)C(F)(F)Cl)nc1-c1ccc(OC(F)(F)F)cc1 (stereo unspecified) | -37.7% (active) |
| COc1ccc(NC(=O)Cn2c3c(sc2=O)[C@H]2[C@@H](O)[C@@H](O)[C@H](O)[C@@H]2CS3)cc1 | 106% (inactive) |
